Bioassay records from PubChem.
Shown are actives, neighbours in structure and some others; about 7.8% of the full set was active somewhere.
HCV inhibitor – blocks hepatitis C virus; Huh7.5.1 HCVcc-Cre infection, luciferase reporter, 44 h; Potency, µM (series often up to 41.8 µM), for the others: top-dose activity change, negative = inhibition, hits mostly inhibitors; 340,000 compounds, 3.4% hits; AID 651820; active = well fitted inhibition curve with a large enough effect; inconclusive = small, poorly fitted or top-dose-only effect, or another doubt; inactive = no such curve, though single readings can be large or run the other way; note: potency is the fitted concentration of half-maximal effect
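Compounds are dispensed onto cells plated 4 h earlier at 1,000 per well, with HCVcc-Cre virus (about 0.5 moi) added next. Following 44 h of culture, luminescent signal is measured for 15 sec after 15 min with substrate at room temperature.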
VACV mCherry inh – inhibitors of vaccinia virus infection (mCherry reporter signal); Vaccinia virus mCherry reporter infection, fluorescence; Potency, µM (series often up to 36.5 µM), for the others: at the top dose activity change, negative = inhibition, most hits filed as inhibitors; 310,000 compounds, 0.63% hits; calls by dose curve; tested in A549 cells; note: potency is the fitted concentration of half-maximal effect; nearly all actives have a fitted effect of over 35% in size
HCMV antiviral – blocks human cytomegalovirus replication; HFF cells, HCMV-luciferase reporter, 72 h; stronger effect = lower value; activity change, negative = inhibition, % at 57.5 µM; 410,000 compounds, 4.5% hits; AID 1259415; in the data active = activity change below about -60%; inconclusive = no clear call, values can overlap the other calls; inactive = above about -39%
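Inhibition of viral replication was scored as loss of reporter luminescence in HFFs infected with HCMV-luciferase (MOI 1 PFU/cell) for 72 h; compounds tested at 2 doses, normalized to buffer and Salinomycin controls.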
VACV Venus inh – inhibitors of vaccinia virus (Venus reporter); 330,000 compounds, 0.46% hits; Potency, µM (highest dose often 36.5 µM), without a hit: at the top dose activity change, negative = inhibition, hits mostly inhibitors; AID 720580; Vaccinia virus Venus reporter expression, fluorescence; calls by dose curve; tested in A549 cells; note: potency is the fitted concentration of half-maximal effect; nearly all actives have a fitted effect of over 30% in size
MARV entry inh – blocks Marburg virus binding to or entry into cells. Marburg virus pseudotyped entry inhibition, cell reporter. Potency, µM (doses to about 37.8 µM), without a hit: at the highest dose activity change, negative = inhibition, hits mostly inhibitors. 300,000 compounds, 1.8% hits; calls by dose curve; tested in HEK293 cells; note: potency is the fitted concentration of half-maximal effect
LASV entry inh – Lassa virus entry inhibition. Lassa virus pseudotype entry inhibition, cell reporter. Potency, µM (titrated, usually from 37.9 µM), inactives show at the top dose activity change, negative = inhibition, usual class: inhibitors. 300,000 compounds, 1.2% hits; calls by dose curve; tested in HEK293 cells; note: potency is the fitted concentration of half-maximal effect; nearly all actives have a fitted effect of over 50% in size
Starred values were filed as active, the others as inactive; [ ] = another dose, or the depositor's remark. % is set by controls: 0 for no effect and ±100 for the full control effect.

Screening CCOC(=O)c1cccc(NC(=O)c2ccc3nc(Cc4ccccc4)oc3c2)c1 returned VACV mCherry inh -20%, HCMV antiviral -39, VACV Venus inh -21% and LASV entry inh -24%[46.1 µM].
Screening Cc1ccc(-c2cnn3c(N4CCOCC4)cc(C)nc23)cc1 returned HCV inhibitor inconclusive and HCMV antiviral -22.
`CCCCNC(=O)C1=CC(c2ccc3c(c2)OCO3)=NS(=O)(=O)N1C` gave VACV mCherry inh 1%, HCMV antiviral 0, VACV Venus inh -2%, MARV entry inh 23%[46.1 µM] and LASV entry inh 13%[46.1 µM].
`COc1ccc(CNc2cc([N+](=O)[O-])ccc2OC)cc1` gave HCV inhibitor inconclusive, VACV mCherry inh inactive, HCMV antiviral -74*, VACV Venus inh -6%, MARV entry inh -3% and LASV entry inh -1%.
For COc1ccc(S(=O)(=O)N2CCCC(C(=O)Nc3cccc(C(C)=O)c3)C2)cc1 (configuration not stated) the results were HCV inhibitor inconclusive, HCMV antiviral -66*, VACV Venus inh -17%, MARV entry inh inconclusive and LASV entry inh 5%.
Cc1ccccc1OCC(O)Cn1c2ccccc2c2ccccc21 (configuration not stated) was read as HCV inhibitor 7.9µM*, VACV mCherry inh -25%, HCMV antiviral 18, VACV Venus inh -24%, MARV entry inh inconclusive and LASV entry inh inconclusive.
`Cc1ccc(C(C)C)cc1OCC(=O)N/N=C/c1ccc2c(c1)OCCO2` gave HCV inhibitor -25%, VACV mCherry inh -3%, HCMV antiviral -20, VACV Venus inh -19%, MARV entry inh inconclusive and LASV entry inh 1.1µM*.
Screening CCCS(=O)(=O)c1nc(S(=O)(=O)c2ccc(C)cc2)c(N2CCN(CC)CC2)s1 returned HCV inhibitor 16% and HCMV antiviral -80*.
For CCCCCN1C(C(=O)c2ccccc2)=C(NC(=O)c2ccc(OC)c(OC)c2)c2ccccc2S1(=O)=O the results were VACV mCherry inh -18%, HCMV antiviral -39, VACV Venus inh -8%, MARV entry inh -18%[46.1 µM] and LASV entry inh 7%[46.1 µM].
For CN(C)S(=O)(=O)c1ccc(NC(=O)/C=C/c2ccccc2Cl)cc1 the results were HCV inhibitor 8.9µM*, VACV mCherry inh inconclusive, HCMV antiviral inconclusive, VACV Venus inh -29%, MARV entry inh inconclusive and LASV entry inh -20%.
Screening Cc1cccc(CSCCNC(=O)C2CCN(S(=O)(=O)Cc3ccccc3)CC2)c1 returned VACV mCherry inh -11%, HCMV antiviral 3, VACV Venus inh -1%, MARV entry inh -17%[46.1 µM] and LASV entry inh -29%[46.1 µM].
For COc1ccc2c(c1)c(CC(=O)OCC(=O)N(C)C)c(C)n2C(=O)c1ccc(Cl)cc1 the results were HCV inhibitor 10%, VACV mCherry inh 8%, HCMV antiviral -18, VACV Venus inh 14%, MARV entry inh 25µM* and LASV entry inh inconclusive.
`O=C(Nc1sc2c(c1C(=O)O)CCC2)c1cccs1` gave HCV inhibitor -22%, VACV mCherry inh inactive, HCMV antiviral 59, VACV Venus inh -25%, MARV entry inh inconclusive and LASV entry inh inconclusive.
For O=c1c2c(-c3cccs3)csc2ncn1-c1ccccc1 the results were HCV inhibitor inconclusive, HCMV antiviral -9, VACV Venus inh -19%, MARV entry inh -26% and LASV entry inh 15%.
Screening COc1cccc(C2N(c3ccc(Cl)cc3)C(=O)C3CCCN32)c1 (configuration not stated) returned HCV inhibitor -3%, VACV mCherry inh -13%, HCMV antiviral 24 and VACV Venus inh -2%.
Screening c1ccc2c(c1)[nH]c1c(N3CCOCC3)ncnc12 returned HCV inhibitor inconclusive, VACV mCherry inh inconclusive, HCMV antiviral -32, VACV Venus inh -23%, MARV entry inh -10% and LASV entry inh -2%.
`CCN(CC)C(=O)Oc1ccc2ccccc2c1Br` gave HCV inhibitor inconclusive, VACV mCherry inh -3%, HCMV antiviral -89*, VACV Venus inh 9%, MARV entry inh inconclusive and LASV entry inh inconclusive.
COc1ccc(/C=N/NC(=O)c2cccc(Br)c2)cc1Cn1cc(Cl)cn1 was read as HCV inhibitor inconclusive, VACV mCherry inh inconclusive, HCMV antiviral -14, VACV Venus inh inconclusive, MARV entry inh 7.1µM* and LASV entry inh inconclusive.
Screening CCOc1cccc(-c2nnc3n2N=C(c2cc(OC)ccc2OC)CS3)c1 returned HCV inhibitor 11µM*, VACV mCherry inh -8%, HCMV antiviral 16, VACV Venus inh 5%, MARV entry inh -7% and LASV entry inh -9%.
